Experimental data taken from publication PMC5540273 (PLoS ONE, 2017).

System: TGFBR2
Details: concentration: 1 μM,replicates: in singlicate; n = 1
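Also: KINOMEscan kinase panel screen.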

For CN1CCN(CCCNc2nccc(-c3c(-c4ccc(F)cc4)nn4cc(C(N)=O)ccc34)n2)CC1 [GW622475], which “%Inh” value is on record?
The value was 77%.

For C[C@@H]1CNc2c(sc3ccc4nc(-c5ccc(O)cc5)ccc4c23)C(=O)N1, which “%Inh” value is on record?
The value was 60%.

CCn1c(-c2nonc2N)nc2cncc(Br)c21 [SB-738004] was tested. Which “%Inh” value did it give?
Its value is 0%.

With C[C@@H]1CCN(C(=O)N2CCCC2)C[C@@H]1N(C)c1ncnc2[nH]ccc12 as the compound, how does the “%Inh” value read?
Its value is 0%.

With CS(=O)c1ccc(-c2coc3ccc(-c4n[nH]c(=O)o4)cc23)cc1 (centres unmarked) as the compound, how does the “%Inh” value read?
The value was 18%.

Which “%Inh” value does the source give for CCn1c(-c2nonc2N)nc2cncc(CNC3CCNCC3)c21.Cl [SB-747651] here?
Its value is 0%.

For C[C@@H](Oc1cc(-n2cnc3cc(-c4cnn(C)c4)ccc32)sc1C(N)=O)c1ccccc1Cl [GSK580432], which “%Inh” value is on record?
The value was 0%.

Which “%Inh” value does the source give for CN1CCN(CCNc2nc3cc(Oc4ccc(NC(=O)Nc5cc(C(F)(F)F)ccc5F)cc4)ccc3[nH]2)CC1.Cl.Cl [GW768504] here?
The value was 4%.

Which “%Inh” value does the source give for CCNCC(Cc1ccccc1)NC(=O)c1cc(Br)c(-c2ccnc3[nH]ccc23)s1.Cl.Cl (centres unmarked) [GSK1383280] here?
Its value is 0%.

Which “%Inh” value does the source give for CCCC(=O)Nc1n[nH]c2ncccc12 [SB-601436] here?
Its value is 0%.

Which “%Inh” value does the source give for COc1cccc(C2=C(Nc3cccc(Cl)c3)C(=O)NC2=O)c1 [SB-341556] here?
Its value is 0%.

C[C@@H]1CNc2c(sc3ccc4nc(-c5ccncc5)ccc4c23)C(=O)N1 was tested. Which “%Inh” value did it give?
Its value is 48%.

How did the “%Inh” value turn out when CC(=O)c1c(-c2ccncc2)[nH]c(-c2ccncc2)c1C [GW493036] was run?
Its value is 25%.

For CCN1CCN(CCCC(=O)Nc2n[nH]c3nc(-c4ccc(O)cc4)c(Br)cc23)CC1 [SB-731579], which “%Inh” value is on record?
The value was 0%.

How did the “%Inh” value turn out when O=c1[nH]cc(-c2ccc(O)cc2)c2sc(-c3ccncc3)cc12 [GSK1033723] was run?
The value was 0%.

For Nc1nccc(-c2ccc3c(N)n[nH]c3c2)n1 [GSK1034945], which “%Inh” value is on record?
Its value is 0%.

How did the “%Inh” value turn out when COC(=O)c1cccc(NC(=O)NC2CCN(c3ccnc(NCc4ccc(F)cc4)n3)CC2)c1 [GSK1379860] was run?
The value was 0%.

Which “%Inh” value does the source give for COc1cc2nccc(Nc3ccc(Oc4ccccc4)cc3)c2cc1OC.Cl [GI261656] here?
The value was 0%.

How did the “%Inh” value turn out when Cn1ccc2ncnc(Oc3ccc(NC(=O)Nc4cccc(C(F)(F)F)c4)c(Cl)c3)c21 was run?
Its value is 0%.

How did the “%Inh” value turn out when CNC(=O)c1ccccc1Nc1nc(Nc2cccc(CS(C)(=O)=O)c2)ncc1C.O=CO [GSK1520489] was run?
The value was 37%.

With Cc1cccc2c(-c3ccncc3)c(-c3ccc(F)cc3)nn12.Cl [GW461487] as the compound, how does the “%Inh” value read?
Its value is 0%.

With Cc1nnc(-c2ccc3occ(-c4ccc(S(C)=O)cc4)c3n2)o1 (centres unmarked) as the compound, how does the “%Inh” value read?
Its value is 0%.

How did the “%Inh” value turn out when OCCn1cc(-c2cnc3nnn(Cc4ccc5ncccc5c4)c3n2)cn1 was run?
Its value is 0%.

Which “%Inh” value does the source give for COC(=O)c1cccc(NC(=O)NC2CCN(c3ccnc(Nc4cc(OC)c(OC)c(OC)c4)n3)C2)c1 (centres unmarked) [GSK1379767] here?
Its value is 0%.

For O=C(Nc1cccc(C(F)(F)F)c1)c1cccc(Oc2ccc3nccn3n2)c1, which “%Inh” value is on record?
Its value is 0%.

For Cc1cccc(-c2nc(Nc3ccncc3)c3sccc3n2)n1 [GW869641], which “%Inh” value is on record?
The value was 95.6%.

COc1cc2ncn(-c3cc(OCC4CCCCC4)c(C(N)=O)s3)c2cc1OC [GSK204559] was tested. Which “%Inh” value did it give?
Its value is 0%.

Cn1cc(-c2cccc3c(N)c(C(N)=O)nnc23)cn1 was tested. Which “%Inh” value did it give?
Its value is 16%.

How did the “%Inh” value turn out when NC(=O)Nc1sc(-c2ccc(F)cc2)cc1C(N)=O [GW789449] was run?
Its value is 0%.

For c1ccc(Oc2ccc(Nc3ccnc4ccc(-c5ccccn5)cc34)cc2)cc1 [GW407034], which “%Inh” value is on record?
The value was 0%.

For Cn1ccc2ncnc(Oc3ccc(NC(=O)Nc4cnn(C(C)(C)C)c4)c(Cl)c3)c21, which “%Inh” value is on record?
The value was 5%.

Which “%Inh” value does the source give for Cc1ccc(Nc2ccnc(Nc3ccc4c(c3)CS(=O)(=O)C4)n2)cc1O.Cl [GW579362] here?
Its value is 99.4%.

Cc1ccc(C(=O)Nc2ccc(Oc3ccc4nc(NC(=O)C5CC5)cn4c3)c(F)c2)c(=O)n1-c1ccccc1 was tested. Which “%Inh” value did it give?
Its value is 0%.

CC(C(=O)NC1CCN(c2ccnc(Nc3ccc(F)cc3)n2)C1)c1ccc(Cl)cc1 (centres unmarked) [GSK1379713] was tested. Which “%Inh” value did it give?
Its value is 0%.

For COC(=O)Nc1nc2cc(Oc3ccc(NC(=O)Nc4cc(C(F)(F)F)ccc4Cl)cc3)ccc2[nH]1.Cl [GW697465], which “%Inh” value is on record?
Its value is 6%.

For CCOC(=O)N1CCC(n2cnc(-c3ccc(F)cc3)c2-c2ccnc(N)n2)CC1 [SB-219952], which “%Inh” value is on record?
Its value is 10%.

How did the “%Inh” value turn out when Cn1ccc2ncnc(Oc3ccc(NC(=O)Nc4cc(C(C)(C)C)on4)c(Cl)c3)c21 was run?
Its value is 0%.

System: TIE1
Details: concentration: 1 μM,replicates: in singlicate; n = 1

Which “%Inh” value does the source give for CN1CCN(CCCNc2nccc(-c3c(-c4ccc(F)cc4)nn4cc(C(N)=O)ccc34)n2)CC1 [GW622475] here?
The value was 6%.

For C[C@@H]1CNc2c(sc3ccc4nc(-c5ccc(O)cc5)ccc4c23)C(=O)N1, which “%Inh” value is on record?
Its value is 0%.

Which “%Inh” value does the source give for CCn1c(-c2nonc2N)nc2cncc(Br)c21 [SB-738004] here?
The value was 0%.

With C[C@@H]1CCN(C(=O)N2CCCC2)C[C@@H]1N(C)c1ncnc2[nH]ccc12 as the compound, how does the “%Inh” value read?
The value was 22%.

With CS(=O)c1ccc(-c2coc3ccc(-c4n[nH]c(=O)o4)cc23)cc1 (centres unmarked) as the compound, how does the “%Inh” value read?
The value was 0%.

How did the “%Inh” value turn out when CCn1c(-c2nonc2N)nc2cncc(CNC3CCNCC3)c21.Cl [SB-747651] was run?
The value was 5%.

For C[C@@H](Oc1cc(-n2cnc3cc(-c4cnn(C)c4)ccc32)sc1C(N)=O)c1ccccc1Cl [GSK580432], which “%Inh” value is on record?
The value was 94.2%.

How did the “%Inh” value turn out when CN1CCN(CCNc2nc3cc(Oc4ccc(NC(=O)Nc5cc(C(F)(F)F)ccc5F)cc4)ccc3[nH]2)CC1.Cl.Cl [GW768504] was run?
Its value is 89%.

Which “%Inh” value does the source give for CCNCC(Cc1ccccc1)NC(=O)c1cc(Br)c(-c2ccnc3[nH]ccc23)s1.Cl.Cl (centres unmarked) [GSK1383280] here?
Its value is 75%.

How did the “%Inh” value turn out when CCCC(=O)Nc1n[nH]c2ncccc12 [SB-601436] was run?
The value was 0%.

For COc1cccc(C2=C(Nc3cccc(Cl)c3)C(=O)NC2=O)c1 [SB-341556], which “%Inh” value is on record?
The value was 4%.

For C[C@@H]1CNc2c(sc3ccc4nc(-c5ccncc5)ccc4c23)C(=O)N1, which “%Inh” value is on record?
The value was 0%.

Which “%Inh” value does the source give for CC(=O)c1c(-c2ccncc2)[nH]c(-c2ccncc2)c1C [GW493036] here?
Its value is 0%.

Which “%Inh” value does the source give for CCN1CCN(CCCC(=O)Nc2n[nH]c3nc(-c4ccc(O)cc4)c(Br)cc23)CC1 [SB-731579] here?
The value was 19%.

Which “%Inh” value does the source give for O=c1[nH]cc(-c2ccc(O)cc2)c2sc(-c3ccncc3)cc12 [GSK1033723] here?
Its value is 0%.

Nc1nccc(-c2ccc3c(N)n[nH]c3c2)n1 [GSK1034945] was tested. Which “%Inh” value did it give?
The value was 0%.

For COC(=O)c1cccc(NC(=O)NC2CCN(c3ccnc(NCc4ccc(F)cc4)n3)CC2)c1 [GSK1379860], which “%Inh” value is on record?
The value was 0%.

COc1cc2nccc(Nc3ccc(Oc4ccccc4)cc3)c2cc1OC.Cl [GI261656] was tested. Which “%Inh” value did it give?
The value was 0%.

Which “%Inh” value does the source give for Cn1ccc2ncnc(Oc3ccc(NC(=O)Nc4cccc(C(F)(F)F)c4)c(Cl)c3)c21 here?
Its value is 85%.

With CNC(=O)c1ccccc1Nc1nc(Nc2cccc(CS(C)(=O)=O)c2)ncc1C.O=CO [GSK1520489] as the compound, how does the “%Inh” value read?
The value was 95%.

Which “%Inh” value does the source give for Cc1cccc2c(-c3ccncc3)c(-c3ccc(F)cc3)nn12.Cl [GW461487] here?
The value was 0%.

Cc1nnc(-c2ccc3occ(-c4ccc(S(C)=O)cc4)c3n2)o1 (centres unmarked) was tested. Which “%Inh” value did it give?
The value was 0%.

Which “%Inh” value does the source give for OCCn1cc(-c2cnc3nnn(Cc4ccc5ncccc5c4)c3n2)cn1 here?
The value was 0%.

With COC(=O)c1cccc(NC(=O)NC2CCN(c3ccnc(Nc4cc(OC)c(OC)c(OC)c4)n3)C2)c1 (centres unmarked) [GSK1379767] as the compound, how does the “%Inh” value read?
The value was 19%.

For O=C(Nc1cccc(C(F)(F)F)c1)c1cccc(Oc2ccc3nccn3n2)c1, which “%Inh” value is on record?
The value was 39%.

Cc1cccc(-c2nc(Nc3ccncc3)c3sccc3n2)n1 [GW869641] was tested. Which “%Inh” value did it give?
Its value is 43%.

For COc1cc2ncn(-c3cc(OCC4CCCCC4)c(C(N)=O)s3)c2cc1OC [GSK204559], which “%Inh” value is on record?
The value was 19%.

For Cn1cc(-c2cccc3c(N)c(C(N)=O)nnc23)cn1, which “%Inh” value is on record?
Its value is 6%.

With NC(=O)Nc1sc(-c2ccc(F)cc2)cc1C(N)=O [GW789449] as the compound, how does the “%Inh” value read?
Its value is 0%.

With c1ccc(Oc2ccc(Nc3ccnc4ccc(-c5ccccn5)cc34)cc2)cc1 [GW407034] as the compound, how does the “%Inh” value read?
The value was 2%.

Cn1ccc2ncnc(Oc3ccc(NC(=O)Nc4cnn(C(C)(C)C)c4)c(Cl)c3)c21 was tested. Which “%Inh” value did it give?
Its value is 78%.

Which “%Inh” value does the source give for Cc1ccc(Nc2ccnc(Nc3ccc4c(c3)CS(=O)(=O)C4)n2)cc1O.Cl [GW579362] here?
Its value is 88%.

For Cc1ccc(C(=O)Nc2ccc(Oc3ccc4nc(NC(=O)C5CC5)cn4c3)c(F)c2)c(=O)n1-c1ccccc1, which “%Inh” value is on record?
Its value is 95%.

With CC(C(=O)NC1CCN(c2ccnc(Nc3ccc(F)cc3)n2)C1)c1ccc(Cl)cc1 (centres unmarked) [GSK1379713] as the compound, how does the “%Inh” value read?
The value was 12%.

For COC(=O)Nc1nc2cc(Oc3ccc(NC(=O)Nc4cc(C(F)(F)F)ccc4Cl)cc3)ccc2[nH]1.Cl [GW697465], which “%Inh” value is on record?
Its value is 91.5%.

CCOC(=O)N1CCC(n2cnc(-c3ccc(F)cc3)c2-c2ccnc(N)n2)CC1 [SB-219952] was tested. Which “%Inh” value did it give?
The value was 12%.

How did the “%Inh” value turn out when Cn1ccc2ncnc(Oc3ccc(NC(=O)Nc4cc(C(C)(C)C)on4)c(Cl)c3)c21 was run?
Its value is 88%.
